Measurements published in PMC13494018.
Unmarked numbers belong to inactive results. How the calls were made is not given here.

B1: design_599_7ce25d4d-e004-4b84-a16f-baf856d943ab_1149_dldesign_0_cycle1_af2pred (protein)
chain: DVLEKMKELVKEIIEAASKLSPDIAKIFEAAGKVALKKYEEDPEAGIKGAQKLAAVGARVALPDKEAAERLKELAKEVA
B2: design_599_7ce25d4d-e004-4b84-a16f-baf856d943ab_1166_dldesign_0_cycle1_af2pred (protein)
chain: AEELYEKAKKLLTEAIFGLADGTINEEEALKAIEEGRKAAEELKKLGDEEKAEELERGVRALEDMIEDIRKAE
B3: design_599_7ce25d4d-e004-4b84-a16f-baf856d943ab_290_dldesign_0_cycle1_af2pred (protein)
chain: SEARRERLRAEAEEAIEKLKEAAKQAFEAGNGEAALVAVRAAARARRLLADPATVEEGLRVAKEGLEKAEKLLKE
B4: design_599_7ce25d4d-e004-4b84-a16f-baf856d943ab_358_dldesign_0_cycle1_af2pred (protein)
chain: HMKYIELLDRINKVSKELQEAYKEASKDPENKPKVEELAKEASELRDKGYDEPEKAEEYLKKMEELAKEMKKLAKE
B5: design_599_7ce25d4d-e004-4b84-a16f-baf856d943ab_284_dldesign_0_cycle1_af2pred (protein)
chain: AEVEAFKAAAEKYYKKAKEYFEKAKKTGSKSLYLKGASYAELALHNLENAAKAAAAKDPAEGAKLQKELKETKEELDKLYEEARKAAV
B6: design_599_7ce25d4d-e004-4b84-a16f-baf856d943ab_1182_dldesign_0_cycle1_af2pred (protein)
chain: AAVEAALAAAEAEFDRAAAFARGAAAAAVKNPKTKAFGEEALKKLDALKAEVAAAKADPEAALKAAKAAAAEAEAIMDEALEANAKA
B7: design_599_7ce25d4d-e004-4b84-a16f-baf856d943ab_718_dldesign_0_cycle1_af2pred (protein)
chain: SELTEKVNKEADELRKRAREIGETARRLAEEAAKHDPAAAEEIRRLASLSIQKLFEGDEEEAERYWEEAVALAKAAVA
B8: design_599_7ce25d4d-e004-4b84-a16f-baf856d943ab_451_dldesign_0_cycle1_af2pred (protein)
chain: EKITAVNEAEAYLEALKHAAEVLTKIDPSLKPEAEKAIKEGEKLVKEAKEGNAETAKKAAEEIRKLLKEVIELGKKAKA
B9: design_599_7ce25d4d-e004-4b84-a16f-baf856d943ab_1147_dldesign_0_cycle1_af2pred (protein)
chain: DAEKLMKKAKEYAELAKQAKEKGTPSSAQVAEFHAEIAEELAKKAEELDPKYKKEAEEIKKIAKEAKAVGEKADEEILKKIK
B10: design_599_7ce25d4d-e004-4b84-a16f-baf856d943ab_928_dldesign_0_cycle1_af2pred (protein)
chain: AAAKEEAEKRAKKALEEGEKAAKEIEKSNAEEARKIAKEFREKAKELVADPEASPEEKKALAEGAQKAYEAAAEKEAKE
B11: design_599_7ce25d4d-e004-4b84-a16f-baf856d943ab_1596_dldesign_0_cycle1_af2pred (protein)
chain: DEEIKKKAEELKKKAEELEKEAETANAEELKKLAEEAIKLASKAAQLAEYAPKELAPYAEEVENYVSDIAVKAIQKRREVEEKEKKE
B12: design_599_7ce25d4d-e004-4b84-a16f-baf856d943ab_845_dldesign_0_cycle1_af2pred (protein)
chain: NELEKAAKAAEAVAKALRAAAEAGPTPESLAAVEALAKEAAKVDEAAADIARAAVAAARADPARAAEALRRGARIAKRLAEDYKKAI
B13: design_599_7ce25d4d-e004-4b84-a16f-baf856d943ab_1128_dldesign_0_cycle1_af2pred (protein)
chain: MLSKEASEVIKKAVKAAKKVAEAGKKLGIGEKAKKEAAKKVEEVADAVVESLEKGKEAAEKFAKEAEVLAKLAKA
B14: design_599_7ce25d4d-e004-4b84-a16f-baf856d943ab_441_dldesign_0_cycle1_af2pred (protein)
chain: GKKEEAEKKMKKAYEKMKKLAEEAGKAKDPKEAYEYLLKIEEVGAEAINYAAKIGDKETAREAAKKYRELFREAVKKAQAAGKA
B15: design_599_7ce25d4d-e004-4b84-a16f-baf856d943ab_1040_dldesign_0_cycle1_af2pred (protein)
chain: EKLKERYKAAAKNLEKAAESKDKNEAKALIGRAEALALNASADPAAPEIAKLADEALEAVYKDLEKGKELAKKAAEKAKEAAA
B16: design_599_7ce25d4d-e004-4b84-a16f-baf856d943ab_519_dldesign_0_cycle1_af2pred (protein)
chain: MEAALEALKKAAAEAANLVYDAADIGAEEAEKAAKEAIKKIKDTATPELAPLAKEYAEKLGKTAERLIENNKYGEELKK
B17: design_599_7ce25d4d-e004-4b84-a16f-baf856d943ab_1164_dldesign_0_cycle1_af2pred (protein)
chain: GKEEAYKKAKEAAEKALEKAEKALKLAKEGKIEEAAKELAEAQELRAEAEFYANKSDKEKKEELLKLIEEAKKKIKEARKVAKEKA
B18: design_599_7ce25d4d-e004-4b84-a16f-baf856d943ab_1788_dldesign_0_cycle1_af2pred (protein)
chain: MEEERREEGRRLAEELVEKAKKAKELAKSGEKIEEAKKLLKEAREEAKKAAKAGLLTPEELKEVADAIHEAYEAIAEGEAKK
B19: design_599_7ce25d4d-e004-4b84-a16f-baf856d943ab_929_dldesign_0_cycle1_af2pred (protein)
chain: GLDAVTDALAEAFYASREIEKIDPELGKELLEYAKELAKKAIAGTPEAAKKLAEEIKKKTEEKLKEAEEKAKKE

Target: VTCN1, Q7Z7D3
Sequence (Q7Z7D3 whole entry): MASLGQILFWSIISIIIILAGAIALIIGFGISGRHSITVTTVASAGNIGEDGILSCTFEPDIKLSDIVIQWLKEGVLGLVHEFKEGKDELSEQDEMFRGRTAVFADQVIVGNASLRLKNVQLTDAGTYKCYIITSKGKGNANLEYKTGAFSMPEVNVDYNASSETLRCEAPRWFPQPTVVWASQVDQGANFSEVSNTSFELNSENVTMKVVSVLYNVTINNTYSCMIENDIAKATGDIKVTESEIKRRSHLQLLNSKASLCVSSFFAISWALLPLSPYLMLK

Row | Binder | binding in a display sort
1 | B1 | not found
2 | B2 | not found
3 | B3 | not found
4 | B4 | not found
5 | B5 | binds (active)
6 | B6 | not found
7 | B7 | not found
8 | B8 | not found
9 | B9 | not found
10 | B10 | not found
11 | B11 | not found
12 | B12 | not found
13 | B13 | not found
14 | B14 | not found
15 | B15 | not found
16 | B16 | not found
17 | B17 | not found
18 | B18 | not found
19 | B19 | not found
